Earlier results, collected in PubChem BioAssay AID977611.
Among all 3,900 compounds or so, about 3,900 (100%) were called active. The limit is not given here; nearly all actives have Kd up to about 4200 µM. The set was probably picked from earlier hits. The list shows a part of the results. Where a SMILES comes first, the peptide text is derived from it. Square brackets hold non-standard residues; d marks the D form. Peptide text beside a SMILES is read from it. [ ]: non-standard residue; d: D form. Orn(CH(NH2)2) = NC(N)NCCC[C@H](N)C(=O)O

Experiment: PubChem AID 977611
Settings: PDB protein-ligand complexes, literature Kd

NC(=O)C1=CN([C@H]2O[C@H](CO[P+](O)(O)O[P+](O)(O)OC[C@H]3O[C@@H](n4cnc5c(N)ncnc54)[C@H](O)[C@@H]3O)[C@@H](O)[C@H]2O)C=CC1
Kd (protein: Redox-sensing transcriptional repressor rex, PDB entry 3wgg): 39.9 µM (active)

Nc1ncnc2c1ncn2[C@@H]1O[C@H](CO[P+](O)(O)O[P+](O)(O)O[P+](O)(O)O)[C@@H](O)[C@H]1O
Kd (protein: ADENYLATE CYCLASE TYPE 10, PDB entry 4usw): 2030 µM (active)
Kd (protein: Chaperone protein DnaK (N432M,Q433G,S434G mutation), PDB entry 4jn4): 1.38 µM (active)
Kd (protein: Hsp70 CHAPERONE DnaK (N432M,Q433G,S434G mutation), PDB entry 4jne): 1.38 µM (active)
Kd (protein: Nitrogen regulatory protein P-II hmGlnK2, PDB entry 4ozn): 4 µM (active)
Kd (protein: Protein hfq, PDB entry 3qo3): 0.125 µM (active)
Kd (protein: Walker B/D-loop D645N, D651A double mutant rat TAP1-NBD, PDB entry 4k8o): 170 µM (active)

C[C@H](NC(=O)[C@H](Cc1c[nH]c2ccccc12)NC(=O)[C@H](CC(N)=O)NC(=O)[C@@H](N)CC(N)=O)C(=O)N[C@@H](CC(=O)O)C(=O)N[C@@H](Cc1ccccc1)C(=O)N[C@@H](CO)C(=O)N[C@@H](CO)C(=O)N[C@H](C(=O)N[C@@H](Cc1c[nH]c2ccccc12)C(=O)N1CCC[C@H]1C(=O)O)[C@@H](C)O (H-NNWADFSSTWP-OH)
Kd (protein: Adaptor protein complex AP-2, subunit beta-1, PDB entry 3hs9): 0.49 µM (active)

H-PHGGSWGQP-OH
Kd (protein: POM2 Fab, PDB entry 4j8r): 0.02 µM (active)

CC(=O)N1CCC[C@H]1C(=O)N[C@@H](Cc1c[nH]c2ccccc12)C(=O)N[C@@H](C)C(=O)N[C@H](C(=O)N[C@@H](CS)C(=O)N[C@@H](CC(=O)O)C(=O)N[C@@H](CO)C(N)=O)[C@@H](C)O
Kd (protein: Thiol:disulfide interchange protein DsbAC30S, PDB entry 4od7): 8.3 µM (active)

H-PDVSSSTA-OH
Kd (protein: Speckle-type POZ protein, SPOPMATH, PDB entry 3ivq): 76.1 µM (active)

H-PDWDFN-NH2
Kd (protein: AP-1 COMPLEX SUBUNIT GAMMA-LIKE 2, PDB entry 3zhf): 120 µM (active)

NCCCC[C@H](NC(=O)[C@H](CO)NC(=O)[C@@H]1CCCN1)C(=O)N[C@@H](CCCCN)C(=O)N[C@@H](CCCNC(N)N)C(=O)N[C@@H](CCCCN)C(=O)N[C@@H](CCCNC(N)N)C(=O)N[C@@H](CO)C(=O)N[C@@H](CCCNC(N)N)C(=O)N[C@@H](Cc1c[nH]c2ccccc12)C(=O)N[C@@H](CC(N)=O)C(=O)N[C@@H](CCC(N)=O)C(=O)N[C@@H](CC(=O)O)C(=O)O (H-PSKK[Orn(CH(NH2)2)]K[Orn(CH(NH2)2)]S[Orn(CH(NH2)2)]WNQD-OH)
Kd (protein: the C-terminal RRM (RRM3) of human U2AF65, PDB entry 1opi): 0.05 µM (active)

C[C@H](NC(=O)[C@H](Cc1c[nH]c2ccccc12)NC(=O)[C@H](CC(N)=O)NC(=O)[C@H](CC(N)=O)NC(=O)[C@@H]1CCCN1)C(=O)N[C@@H](CC(=O)O)C(=O)N[C@@H](Cc1ccccc1)C(=O)N[C@@H](CO)C(=O)N[C@@H](CO)C(=O)N[C@H](C(=O)N[C@@H](Cc1c[nH]c2ccccc12)C(=O)N1CCC[C@H]1C(=O)O)[C@@H](C)O (H-PNNWADFSSTWP-OH)
Kd (protein: Adaptor protein complex AP-2, alpha 2 subunit, PDB entry 3hs8): 5 µM (active)

CCCCCCCC(=O)OC[C@H](CO[P+](O)(O)OCC[N+](C)(C)C)OC(=O)CCCCCCC
Kd (protein: Matrix protein p17, PDB entry 2lya): 65 µM (active)

CCCCCCCC(=O)OC[C@H](CO[P+](O)(O)OC[C@H](N)C(=O)O)OC(=O)CCCCCCC
Kd (protein: Matrix protein p17, PDB entry 2lyb): 35 µM (active)

CC(C)C[C@H](CNC(=O)c1ccncc1)Cc1ccc2c(c1C(=O)O)OCO2
Kd (protein: HIV INTEGRASE, PDB entry 4cj4): 432 µM (active)

CC(C)C[C@H](CNC(=O)Cc1c[nH]c2ccccc12)Cc1ccc2c(c1C(=O)O)OCO2
Kd (protein: HIV integrase, PDB entry 4cjq): 256 µM (active)

CC(C)C[C@H](CNC(=O)c1cccnc1)Cc1ccc2c(c1C(=O)O)OCO2
Kd (protein: HIV integrase, PDB entry 4cjp): 481 µM (active)

CC(C)C[C@H](CNC(=O)CCCN)Cc1ccc2c(c1C(=O)O)OCO2
Kd (protein: HIV integrase, PDB entry 4ck3): 268 µM (active)

NCCCC[C@H](NC(=O)[C@H](Cc1c[nH]c2ccccc12)NC(=O)c1ccc(O[C@@H]2O[C@H](CO)[C@H](O)[C@H](O)[C@H]2O)cc1)C(=O)N[C@@H](Cc1ccc(O)cc1)C(N)=O
Kd (protein: PA-I galactophilic lectin, PDB entry 4lkf): 4.3 µM (active)

NC(=O)CC[C@H](NC(=O)c1ccc(O[C@@H]2O[C@H](CO)[C@H](O)[C@H](O)[C@H]2O)cc1)C(=O)N[C@@H](CCCNC(N)N)C(=O)N[C@@H](CO)C(N)=O
Kd (protein: PA-I galactophilic lectin, PDB entry 4lkd): 4.5 µM (active)

NC(=O)CNC(=O)[C@H](Cc1c[nH]c2ccccc12)NC(=O)c1ccc(O[C@@H]2O[C@H](CO)[C@H](O)[C@H](O)[C@H]2O)cc1
Kd (protein: PA-I galactophilic lectin, PDB entry 4lke): 4.3 µM (active)

CC[C@H](C)[C@H](NC(=O)[C@@H](NC(=O)[C@@H]1CCCN1C(=O)[C@H](CCCNC(N)N)NC(=O)[C@H](CCCNC(N)N)NC(=O)[C@@H]1CCCN1)C(C)C)C(=O)N[C@@H](CCSC)C(=O)N[C@@H](CCCNC(N)N)C(N)=O (H-P[Orn(CH(NH2)2)][Orn(CH(NH2)2)]PVIM[Orn(CH(NH2)2)]-NH2)
Kd (protein: Chaperone protein DnaK, PDB entry 4ezt): 7.4 µM (active)

CC[C@H](C)[C@H](NC(=O)[C@H](CO)NC(=O)[C@H](CCCCN)NC(=O)[C@@H](NC(=O)[C@H](Cc1cnc[nH]1)NC(=O)[C@H](CCC(=O)O)NC(=O)[C@@H]1CCCN1C(=O)[C@H](CCCNC(N)N)NC(=O)[C@@H]1CCCN1C(=O)[C@H](C)NC(=O)[C@@H](NC(=O)[C@@H](NC(=O)[C@@H]1CCCN1C(=O)[C@@H]1CCCN1)C(C)C)[C@@H](C)CC)[C@@H](C)O)C(=O)N[C@@H](Cc1ccc(O)cc1)C(=O)N[C@H](C(=O)N[C@@H](CCCNC(N)N)C(=O)N[C@@H](CO)C(=O)O)[C@@H](C)O (H-PPVIAP[Orn(CH(NH2)2)]PEHTKSIYT[Orn(CH(NH2)2)]S-OH)
Kd (protein: the SH3 Domain of ?PIX, PDB entry 2df6): 1.05 µM (active)

CC(C)C[C@H](NC(=O)[C@H](Cc1ccc(O)cc1)NC(=O)[C@@H]1CCCN1C(=O)[C@@H]1CCCN1)C(=O)N1CCC[C@H]1C(=O)N[C@@H](CCCNC(N)N)C(=O)N1CCC[C@H]1C(=O)N[C@@H](CCCNC(N)N)C(=O)O (H-PPYLP[Orn(CH(NH2)2)]P[Orn(CH(NH2)2)]-OH)
Kd (protein: Chaperone protein DnaK, PDB entry 4ezo): 0.3 µM (active)

CC[C@H](C)[C@H](NC(=O)[C@@H]1CCCN1C(=O)[C@H](CCCNC(N)N)NC(=O)[C@@H]1CCCN1C(=O)[C@@H]1CCCN1)C(=O)N[C@@H](Cc1ccc(O)cc1)C(=O)N[C@@H](CC(N)=O)C(=O)O (H-PP[Orn(CH(NH2)2)]PIYN-OH)
Kd (protein: Chaperone protein DnaK, PDB entry 4ezq): 6.3 µM (active)
